# Assay outcomes deposited in PubChem BioAssay by several laboratories.
# MITF TRPM1 HTS – MITF TRPM1 promoter activation in melanoma cells. SK-MEL-5 TRPM1-promoter luciferase, 24 h; % of positive control, neutral wells = 0. activation, % at 12.5 µM. 300,000 tested, 0.75% active. AID 588334;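 active = mean activation of at least 80% with every replicate also reaching 80%; inconclusive = mean reaches 80% but some replicate falls short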
# PHOSPHO1 inh – PHOSPHO1 (human) inhibition; Q8TCT1; recombinant PHOSPHO1, absorbance phosphatase assay; inhibition, % at 13.3 µM; 290,000 tested, 1.1% active; in the data active = inhibition above about 60%
# Wnt bcat act – Wnt/beta-catenin pathway activation; Wnt/beta-catenin reporter cell assay, activator, plate reader; activation, % at 9.35 µM; 300,000 tested, 1.2% active; AID 743398; in the data active = activation above about 30%, passing the limit was not always enough; inconclusive = no clear call, values can overlap the other calls
# A3A deaminase – blocks human APOBEC3A ssDNA deamination; P31941; recombinant A3A, FAM/TAMRA ssDNA deamination fluorescence; inhibition, % at 20 µM; 330,000 tested, 0.41% active; AID 493011;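 active = at least 40% inhibition at 20 µM here, with at most 30% in a related deaminase screen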
# Target sequence (P31941 whole entry, looked up): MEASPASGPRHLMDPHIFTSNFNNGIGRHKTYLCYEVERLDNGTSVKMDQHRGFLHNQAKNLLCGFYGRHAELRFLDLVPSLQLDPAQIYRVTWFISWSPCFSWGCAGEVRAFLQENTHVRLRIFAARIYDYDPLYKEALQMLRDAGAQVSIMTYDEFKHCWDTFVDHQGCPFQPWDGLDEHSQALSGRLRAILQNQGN
# esBAF inh – SWI/SNF esBAF complex inhibition; mouse ES cells, Bmi1-luciferase knock-in reporter, 24 h; 100% = twice the neutral-well signal; reporter increase, % at 12.5 µM; 350,000 tested, 2% active; in the data active = activation above about 40%; inconclusive = no clear call, values can overlap the other calls;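 note: a rise in the Bmi1 reporter signal indicates esBAF inhibition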
# A3G deaminase – inhibitors of human APOBEC3G DNA deaminase | 330,000 tested, 0.28% active | Q9HC16 | inhibition, % at 20 µM | recombinant A3G, ssDNA deamination FAM/TAMRA fluorescence;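 active = inhibition of at least 40% at 20 µM, with no more than 30% in the related APOBEC3A deaminase screen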
# Target sequence (Q9HC16 whole entry, looked up): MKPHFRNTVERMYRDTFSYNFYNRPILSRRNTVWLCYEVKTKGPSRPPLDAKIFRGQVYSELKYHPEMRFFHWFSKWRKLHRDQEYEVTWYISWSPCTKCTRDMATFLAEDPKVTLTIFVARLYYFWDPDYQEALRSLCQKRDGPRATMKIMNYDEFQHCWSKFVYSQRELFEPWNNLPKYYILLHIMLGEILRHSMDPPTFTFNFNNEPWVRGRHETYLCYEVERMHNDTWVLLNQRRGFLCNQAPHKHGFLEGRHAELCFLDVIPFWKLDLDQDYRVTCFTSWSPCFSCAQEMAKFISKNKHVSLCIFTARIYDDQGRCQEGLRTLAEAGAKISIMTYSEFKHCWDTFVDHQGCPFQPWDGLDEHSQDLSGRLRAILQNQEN
# Numbers stand for hits; – = inactive; ? = inconclusive; · = no result given. Sampled rows, rich in hits. Any-hit rate of the full collection: about 3.6%.
SMILES,MITF TRPM1 HTS,PHOSPHO1 inh,Wnt bcat act,A3A deaminase,esBAF inh,A3G deaminase
COc1cccc(NC(=O)C(=S)NC2CCCCC2)c1,84,–,–,–,–,–
CCN(C(=O)c1ccco1)c1nnc(-c2ccc(OC)cc2)s1,–,–,·,–,–,–
Cc1c(C(=O)NCc2cccnc2)sc2nc(-c3ccc(F)cc3)cn12,·,–,–,–,66,–
Cc1cc2ncn(C(=O)N3CCC(C)CC3)c2cc1C,–,–,·,–,54.4,–
C[C@H]1CN([C@@H](C)CO)C(=O)c2cccc(NC(=O)c3cnccn3)c2O[C@@H]1CN(C)C,·,·,·,·,–,·
O=C(NCCc1ccccc1)c1ccc(Cl)cc1[N+](=O)[O-],–,–,–,·,62,·
CC(=O)Nc1ccc2oc(-c3ccccc3Br)nc2c1,–,–,·,–,·,–
COC(=O)N1C(=O)[C@](c2ccsc2)(C(C)C)N1C(=O)OC,–,67,–,–,–,–
COc1ccc2cc(C3=CCCCC3)ncc2c1,–,·,42.4,–,–,–
CCC1CCC2(CC1)NNC(=S)NN2,–,97.4,·,–,·,–
C[C@@H]1CN([C@@H](C)CO)C(=O)c2cc(NS(=O)(=O)c3cn(C)cn3)ccc2O[C@@H](C)CCCCO[C@@H]1CN(C)C(=O)c1ccccc1,·,·,·,·,–,·
CC(C)(C)C1=Nn2c(nnc2-c2ccccc2F)SC1,–,–,–,–,–,–
CC(C)n1cnnc1SCC(=O)Nc1ccc(N2CCCCC2)cc1,–,·,–,–,–,–
O=[N+]([O-])c1ccc(/C=N/N2CCCCC2)cc1,106,–,–,–,77,–
c1ccc(COc2ccc(-c3csnn3)cc2)cc1,93.9,–,·,–,47.0,–
C(=NOCCc1ccccc1)c1cccnc1,87,·,–,·,51,·
CC(=O)COc1ccc2c3c(c(=O)oc2c1C)CCCCC3,–,–,·,–,45,–
COC(=O)[C@@H]1[C@@H](CO)[C@@H]2Cn3c(ccc(C4=CCCC4)c3=O)[C@@H]2N1CC1CCOCC1,·,·,·,·,–,·
Cc1ccc(N/C=C/C(=O)c2ccco2)c(O)c1,–,–,56,–,?,–
CCOC(=O)c1ccc(N2CSC3=C(C#N)C(c4cccs4)CC(=O)N3C2)cc1 (stereo unspecified),–,93.7,–,–,–,–
CC1CCN(c2ccc3c(c2)S(=O)(=O)c2ccccc2C3=O)CC1,86,·,52,–,53,–
O=C(Nc1cnn(Cc2ccc(F)cc2)c1)c1cnccn1,–,–,·,–,41.6,–
CCOC(=O)C1(CCOc2ccccc2)CCN(Cc2ccc3nonc3c2)CC1,–,68.4,–,–,·,–
O=S(=O)(Cc1ccccc1)NCC[C@@H]1CC[C@@H](NS(=O)(=O)c2ccc(F)cc2)[C@@H](CO)O1,·,·,·,·,–,·
C[C@@H]1CN([C@H](C)CO)C(=O)c2cc(NS(=O)(=O)c3ccc(F)cc3)ccc2O[C@@H](C)CCCCO[C@@H]1CN(C)C(=O)CCC(F)(F)F,·,·,·,·,–,·
SMILES,MITF TRPM1 HTS,PHOSPHO1 inh,Wnt bcat act,A3A deaminase,esBAF inh,A3G deaminase
Cc1cccc(OCCn2c(=O)n(C)c3ccccc32)c1,–,–,?,–,78,–
CCOC(=O)c1nn(-c2ccccc2)cc1O,–,–,–,–,–,–
CCC(CO)Oc1cc(NCc2ccccc2)c2ncn(C(C)C)c2c1 (stereo unspecified),–,·,–,–,60,–
N#CCSc1ccc2nc(-c3ccccc3)cn2n1,–,–,–,–,51.4,–
CO/N=C/c1ccc(Oc2ccc([N+](=O)[O-])cc2[N+](=O)[O-])c(OC)c1,–,–,–,–,·,–
Nc1ccc2ccc(N)cc2c1,·,·,–,·,·,·
Cc1ccc(-c2cc(C(=O)Nc3cccnc3)[nH]n2)c(O)c1C,114.3,–,43.7,–,·,–
CCCNC(=O)Nc1ccc2c(c1)C(=O)N(C)C[C@@H](OC)[C@@H](C)CN(C(=O)c1ccccc1F)[C@@H](C)CO2,·,·,·,·,–,·
O=C(c1cc2ccccc2[nH]1)N1O[C@@H]2C=C[C@H]1C2,–,·,?,·,41.8,·
COCC(=O)Nc1ccc2c(c1)C(=O)N(C)C[C@H](OC)[C@@H](C)CN(Cc1ccccc1F)[C@@H](C)CO2,·,·,·,·,–,·
CCCCCCCCCn1ccc(=N)cc1,·,–,–,–,·,–
Cc1cc(NC(=O)COc2ccc3ccccc3c2Br)no1,–,·,40,–,?,–
CC(C)CSc1nc2ccccc2n1CC(N)=O,–,–,·,–,–,–
O=C(Nc1nnc(C2CCCO2)s1)c1cccs1 (stereo unspecified),–,–,·,–,?,–
O=c1[nH][nH]c(=O)c2c(NS(=O)(=O)c3ccccc3)cccc12,–,–,–,–,46.2,–
COc1ccccc1C(=O)Nc1ccc2c3c(cccc13)CC2,–,–,·,–,62,–
Cc1cc(-c2n[nH]c(=S)n2/N=C/c2c[nH]c3ccccc23)n[nH]1,–,–,–,–,·,–
O=C1CC(Sc2ncccn2)C(=O)N1c1ccccc1 (stereo unspecified),–,–,–,–,–,–
CC(C)(C)C(=O)Nc1ccc(C(=O)COC(=O)C2CC2)cc1,–,·,–,–,59.8,–
O=C(Nc1cccc(O)c1)c1cc(-c2cccs2)on1,88,–,–,–,81,–
Cc1cnc(C(=O)Nc2ccc(F)cc2)cn1,–,–,·,–,–,–
O=C1NC2(CCCC2)C(=O)N1CCS(=O)(=O)Oc1ccccc1,–,65,–,–,·,–
O=C(Cn1nnc(-c2ccccc2F)n1)NCc1ccco1,–,65.8,–,–,·,–
CCN(C(=O)COC(=O)CCS(=O)(=O)c1ccccc1)c1c(N)n(Cc2ccccc2)c(=O)[nH]c1=O,·,·,38.9,·,–,·
O=C(Nc1cc(Cl)ccc1O)c1cc(-c2ccco2)on1,–,–,–,–,66.7,–
SMILES,MITF TRPM1 HTS,PHOSPHO1 inh,Wnt bcat act,A3A deaminase,esBAF inh,A3G deaminase
C=CCc1c(C)[nH]c(=S)c(C#N)c1C,–,82.7,–,–,–,–
O=C(C[C@H]1CC[C@H]2[C@@H](COC[C@H](O)CN2Cc2ccc3c(c2)OCO3)O1)Nc1ccc(-c2ccccc2)cc1,·,·,·,·,–,·
O=C(O)c1ccc(Nc2nc3c(s2)CCCC3)cc1,–,–,–,–,·,–
Cc1ccc(S(=O)(=O)Nc2cccc3c2O[C@@H](CN(C)C(=O)Nc2ccc4c(c2)OCO4)[C@@H](C)CN([C@@H](C)CO)C3=O)cc1,·,·,·,·,72.7,·
O=C(Nc1nccs1)c1ccc(-c2ccccc2[N+](=O)[O-])o1,–,–,35,–,86,–
COc1ccc(-c2ccc3c(c2)[C@H]2[C@H](CCN2C(=O)Nc2ccccc2OC)[C@H](CO)N3C)cc1,·,·,·,·,–,·
CCCNC(=O)N1C[C@H]2[C@@H](c3ccccc31)[C@@H](CO)N2C(=O)CN1CCOCC1,·,·,·,·,–,·
COc1cccc(NC(=O)Nc2cc(C)ccc2F)c1,·,–,·,–,61.1,–
CC(=O)Nc1ccc2c(c1)C(=O)N(C)[C@H]1CC[C@H](CC(=O)NCC3CCCCC3)O[C@@H]1CO2,·,·,·,·,–,·
C[C@H](CO)N1C[C@H](C)[C@@H](CN(C)C(=O)Nc2ccc(F)cc2)OCCCC[C@H](C)Oc2ccc(NC(=O)Nc3ccc4c(c3)OCO4)cc2C1=O,·,·,·,·,50,·
Cc1ccc(S(=O)(=O)Nc2ccc3c(c2)CC(=O)N([C@@H](C)CO)C[C@@H](C)[C@H](CN(C)C(=O)Nc2ccc4c(c2)OCO4)O3)cc1,·,·,·,·,–,·
O=S(=O)(c1cccs1)N1CN(Cc2ccc(Cl)cc2)c2nc3ccccc3nc21,–,–,·,–,54,–
